This note sets out measurements from PubChem BioAssay AID686978 (National Center for Advancing Translational Sciences (NCATS), 2013).

The whole screen tested about 420,000 compounds, of which about 64,000 (15%) were called active. Another 27% or so got no clear call; they are omitted. Only a sample is shown. A number with no mark means an inactive call. Calls follow the shape of the dose curve; as a rule, active = well fitted inhibition curve with a large enough effect; inconclusive = small, poorly fitted or top-dose-only effect; inactive = flat fitted curve, though single readings scatter.
% is scaled to controls: 0 for no effect and ±100 for the full control effect; potency is read from the fitted curve at half-maximal effect.

A short description of the assay: qHTS for Inhibitors of human tyrosyl-DNA phosphodiesterase 1 (TDP1): qHTS in cells in absence of CPT. Also: nearly all actives have a fitted effect of over 55% in size. Particulars: DT40 Tdp1-/- hTDP1 cells, no CPT, ATP luminescence, 48 h; activity change, negative = growth inhibition: at 46.2 µM (top of the series). In outline: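 Camptothecin absent (DMSO only). Human TDP1-complemented DT40 knockout cells, 400 cells/well, 37 °C for minimum 48 hr; ATP measured via CellTiter-Glo, 30 min dark incubation, luminescence.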
Background: In qHTS, concentration-response curves come from the screen itself.
Consider `CNC(=O)CN1C(=O)c2ccccc2S1(=O)=O`, for which the “activity change, negative = growth inhibition” value was -4.63%.
`CC(=O)NC(=S)Nc1ccc(NC(=O)c2cccnc2)cc1`: the “activity change, negative = growth inhibition” value was 7.62%.
As for `COc1ccc(C2OC(CCc3ccccc3)Cc3[nH]c(=S)[nH]c(=O)c32)cc1` (stereo unspecified), the Potency is 18.4 µM (active).
As to `O=[N+]([O-])c1ccc(N2CCN(c3ccc(O)cc3)CC2)c(Cl)c1`, the Potency is 13 µM (active).
`O=C(CCCl)Nc1ccc(S(=O)(=O)NCc2ccco2)cc1`: the “activity change, negative = growth inhibition” value was -4.87%.
For the molecule `O=C(C=CC(=O)Nc1ccc(F)cc1F)Nc1ccc(F)cc1F`, the “activity change, negative = growth inhibition” value is 3.85%.
In the case of `O=C(Cc1ccccc1)Nc1cccc(C(=O)N/N=C/c2ccco2)c1`, the “activity change, negative = growth inhibition” value is -23.6%.
As to `O=C(CN1CCN(Cc2ccccc2)CC1)NC(c1ccccc1)c1ccccc1`, the Potency is 23.1 µM (active).
Regarding `Cc1cc(=O)oc2c(C(=O)c3ccccc3)c(OCC(N)=O)ccc12`, the “activity change, negative = growth inhibition” value was -0.608%.
On to `Cc1nnc2n1N=C(c1ccc3c(c1)NC(=O)CO3)CS2`, for which the “activity change, negative = growth inhibition” value is 5.1%.
As to `CCNC(=O)C1CCCN(C(=O)c2ccc(OC)cc2OC)CC1` (stereo unspecified), the “activity change, negative = growth inhibition” value was -2.02%.
Take `Cc1c(CCC(=O)O)c(=O)oc2cc(OCc3ccc(Br)cc3)ccc12`: the “activity change, negative = growth inhibition” value was 17%.
The same measure, in the same setting: the value for `O=C(CN(Cc1ccccc1)C(=O)c1ccc2c(c1)OCCO2)NCc1ccc2c(c1)OCO2` was -23.2%.
In the case of `COCCNc1nnc(SCC(=O)NNC(=O)c2ccco2)s1`, the “activity change, negative = growth inhibition” value was 6.29%.
For the molecule `CC1CCN(S(=O)(=O)c2ccc3c(c2)N(CC(=O)NCCc2ccccc2)C(=O)CO3)CC1`, the Potency is 20.6 µM (active).
On to `Cc1n[nH]c(=O)n1-c1ccc(C(C)C)cc1`, for which the “activity change, negative = growth inhibition” value is 15.4%.
Take `Cc1n[nH]c(=O)c2c1nnn2Cc1ccc(F)cc1`: the “activity change, negative = growth inhibition” value was 17.2%.
Consider `COc1ccc(CCNS(=O)(=O)c2cc3c(cc2C)NC(=O)CO3)cc1OC`, for which the “activity change, negative = growth inhibition” value is -7.25%.
`CCc1ccccc1NC(=O)CN(C)C(=O)c1cc(C2CC2)nn1-c1ccccc1`: the “activity change, negative = growth inhibition” value was -15.7%.
As to `CCN(CC(=O)Nc1ccc(OC)cc1)C(=O)CSCc1ccc(C)cc1`, the “activity change, negative = growth inhibition” value is -21.7%.
As for `C=CCN1CC(C)/C(=N\O)CC1C` (stereo unspecified), the “activity change, negative = growth inhibition” value was -4.43%.
As for `COc1ccccc1C1=Nc2cccc3cccc(c23)N1`, the Potency was 5.17 µM (active).
Turning to `COc1ccc(NS(=O)(=O)c2ccc(NC(=O)C(C)(C(F)(F)F)C(F)(F)F)cc2)nn1`, the “activity change, negative = growth inhibition” value is 6.95%.
The same measure, in the same setting: the value for `CCC1CCCCN1CCCNC(=O)C1CCC(Cn2c(=O)[nH]c3ccccc3c2=O)CC1` (stereo unspecified) was 4.53%.
Consider `O=C1c2ccccc2C(=O)N1c1cccc2ccccc12`, for which the “activity change, negative = growth inhibition” value is -3.87%.
Consider `Cc1cccc(C(=O)Nc2ccc(Oc3cnccn3)cc2)c1`, for which the “activity change, negative = growth inhibition” value was 8.2%.
In the case of `O=S(=O)(NCc1ccccn1)c1ccc(Br)s1`, the “activity change, negative = growth inhibition” value was -29.1%.
As for `COc1cc([N+](=O)[O-])ccc1NC(=O)COC(=O)CCOc1ccc(C)cc1`, the Potency is 6.51 µM (active).
On to `CCC(C(=O)NC1CCCCC1)N(C(=O)c1snc(C(N)=O)c1N)c1ccc(OC)cc1OC` (stereo unspecified), for which the Potency is 23.1 µM (active).
On to `CCc1nc2c(OCCC3CCCCC3)cccn2c1N(C)C(=O)c1ccco1`, for which the Potency was 16.4 µM (active).
With `O=C(COc1ccccc1F)Nc1ccc(C(=O)OCc2cc(=O)n3nc(C4CC4)sc3n2)cc1`, the “activity change, negative = growth inhibition” value is -5.03%.
On to `CNc1ccc(-c2nc(-c3ccco3)no2)cc1[N+](=O)[O-]`, for which the “activity change, negative = growth inhibition” value was -19.6%.
The same measure, in the same setting: next, `Cn1c(=O)cc(OCC(=O)N2CCN(c3ccccc3)CC2)c2ccccc21`: 1.19%; `Cc1cccc(CCNC(=O)Cn2ncc3c([nH]c4ccc(C)cc43)c2=O)c1`: -16.7%.
For `O=C(COC(=O)COc1cccc(F)c1)NCC1CCCCC1`, the “activity change, negative = growth inhibition” value was 0.989%.
As to `COc1ccc(CCNC(=O)C(=O)NCC2CCNCC2)cc1OC`, the “activity change, negative = growth inhibition” value was -6.66%.
Same read-out and setting: the value for `CC1CN(CCOc2ccccc2[N+](=O)[O-])CC(C)O1` (stereo unspecified) was -23.7%.
The same measure, in the same setting: the value for `O=C(O)CCCN1C(=O)C2C3c4ccccc4C(c4ccccc43)[C@@H]2C1=O` (stereo partly specified) was 9.38%; that for `O=C(c1ccccc1)N1CCN(C(=O)N2CCCCC2)CC1` was 0.232%.
For `CC(C)(C)CC(=O)Nc1nnc(SCC(=O)NCc2cccs2)s1`, the “activity change, negative = growth inhibition” value is -21.9%.
On to `Cc1ccc(S(=O)(=O)N/N=C(\c2ccccc2)C2CC2)cc1`, for which the “activity change, negative = growth inhibition” value was 10%.
In the case of `OCCN1CCN(CCO)C1=S`, the “activity change, negative = growth inhibition” value was -13.3%.
For `C/C(N)=C(/C#N)C(=O)COC(=O)C1=NN(c2ccccc2)C(=O)CC1`, the “activity change, negative = growth inhibition” value is 4.78%.
On to `O=C(O)CCCCCCCCc1cn(CN2C(=O)c3ccccc3C2=O)nn1`, for which the Potency entry was “inactive”.
Turning to `CCOC(=O)c1cc2c(=O)n3ccccc3nc2n(CC2CCCO2)c1=NC(=O)c1ccc(C(C)(C)C)cc1` (stereo unspecified), the Potency entry is “inactive”.
As to `CCc1nn(CCCC(=O)NC(C)c2ccccc2)c(=O)c2cc3occc3n12` (stereo unspecified), the “activity change, negative = growth inhibition” value is 8.18%.
In the case of `Cc1noc(C)c1S(=O)(=O)Nc1ccc(C(=O)O)cc1`, the “activity change, negative = growth inhibition” value is -14.4%.
Turning to `C=CCO/N=C(\C)c1c(O)c(C)c(-c2ccccc2)n(-c2ccccc2)c1=O`, the “activity change, negative = growth inhibition” value is 4.5%.
With `CCCn1c(C(O)c2cc(OC)ccc2OC)nc2ccccc21` (stereo unspecified), the “activity change, negative = growth inhibition” value is -14.8%.
In the case of `CCN(c1ccccc1)S(=O)(=O)c1cccc(C(=O)NCc2ccccc2CN2CCOCC2)c1`, the Potency is 18.4 µM (active).
Regarding `O=C(Nc1ccccc1)c1ccccc1Br`, the “activity change, negative = growth inhibition” value was -23.4%.
As for `Cc1ccc(Cn2c(C)nc3c(c2=O)c2nc4ccccc4nc2n3Cc2ccco2)cc1`, the Potency was 23.1 µM (active).
On to `O=C(CCN1C(=O)c2ccncc2C1=O)Nc1ccc2c(c1)OCCO2`, for which the “activity change, negative = growth inhibition” value was -12.2%.
`COc1ccc(CN2C(=O)C(CC(=O)NC3CCCCC3)CC(C(=O)N3CCOCC3)=C2C)cc1` (stereo unspecified): the “activity change, negative = growth inhibition” value is -5.23%.
With `CC(=O)Nc1ccc(S(=O)(=O)N2CCCC2C(=O)O)cc1` (stereo unspecified), the “activity change, negative = growth inhibition” value was -2.04%.
Regarding `CNN/C(N=Cc1ccc([N+](=O)[O-])s1)=N\S(=O)(=O)c1cc(C)c(Cl)cc1SCc1ccccc1`, the Potency is 1.3 µM (active).
Turning to `COc1cc(NC(=O)c2cccs2)ccc1NC(=O)c1ccccc1Cl`, the “activity change, negative = growth inhibition” value was -19.8%.
On to `CCOC(=O)c1c(NC(=O)/C=C/c2ccc(OC)cc2)sc2c1CCC(C)C2` (stereo unspecified), for which the “activity change, negative = growth inhibition” value was -5.43%.
As to `C#CC(CCN1CCCCC1)(OC)c1ccccc1` (stereo unspecified), the “activity change, negative = growth inhibition” value was -0.836%.
Turning to `Nc1[nH]c(C(=O)c2ccccc2)c(-c2ccc(Br)cc2)c1C(=O)NC1CC1`, the “activity change, negative = growth inhibition” value is -9.87%.
On to `Cc1ccc2nc(C)c3c(c2c1)N(c1ccccc1)CC3`, for which the Potency is 13 µM (active).
With `COc1ccc2c(c1)N(C)/C(=C1/SC(=S)N(NC(C)=O)C1=O)S2`, the “activity change, negative = growth inhibition” value was 0%.
As for `CC(NC(=O)COc1ccc(-c2ccccc2)cc1)C1CCCO1` (stereo unspecified), the Potency was 11.6 µM (active).
Take `CS(=O)(=O)N(CC(=O)N1CCN(Cc2ccccc2)CC1)c1ccc2c(c1)OCCO2`: the “activity change, negative = growth inhibition” value is -6.95%.
In the case of `Cc1noc(C)c1NC(=O)Nc1ccc2c(c1)C(=O)N([C@H](C)CO)C[C@H](C)[C@@H](CN(C)S(=O)(=O)c1cn(C)cn1)O2`, the “activity change, negative = growth inhibition” value was -2.48%.
The same measure, in the same setting: the value for `CCCCCN(C(=O)CCC(=O)OCC(=O)NC1CCC(C)CC1)c1c(N)n(CCCC)c(=O)[nH]c1=O` (stereo unspecified) was -10.5%.
